Some test systems named below: NCI-H23 lung; NCI-H226 lung; NCI-H322M lung; HOP-62 NSCLC; NCI-H460 lung; HOP-92 NSCLC; NCI-H522 lung; A549/ATCC NSCLC; 786-0 renal; COLO 205 colon; DU-145 prostate; K-562 leukemia; MALME-3M melanoma; MDA-MB-231 breast; RXF 393 renal; SF-268 CNS; SF-295 CNS; SF-539 CNS; UACC-257 melanoma; M14 melanoma.
Common to all, as to experiment: NCI-60 one-dose screen, 48 h (100 = growth as untreated, 0 = no growth, -100 = all killed)
What all share (settings): 10 µM unless noted

Results on eight compounds are retold here after PubChem BioAssay (NCI).

About 83,000 compounds went through this panel and 20% of them were active in at least one assay; those are over-represented in the sample as a whole.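 The test compound was applied at a single concentration to cells in 96-well plates for 48 hours, and percent growth was recorded.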 Unmarked numbers belong to inactive results. Active and inactive are the calls of the source. The calls were made as follows: active = growth percent below 10; inactive = the rest.

Turning to `CCOC(=O)c1cccnc1Nc1ccc(NC(=O)Nc2ccc(Cl)c(C(F)(F)F)c2)cc1`, the growth is 10.1% in the experiment with NCI-H23 lung; 52.4% in the experiment with NCI-H226 lung; 68.9% with NCI-H322M lung; 54.1% in the experiment on HOP-62 NSCLC; 17.2% in the experiment on NCI-H460 lung; -8.46% (active) with HOP-92 NSCLC. For the same compound, the growth with NCI-H522 lung is 21%; with A549/ATCC NSCLC, 42.8%; in the experiment with 786-0 renal it was 68%; in the experiment with COLO 205 colon it was 31.7%; in the experiment on DU-145 prostate it was 32.6%; with K-562 leukemia, 13.4%. The growth is 51.4% with MALME-3M melanoma; 95.8% in the experiment on MDA-MB-231 breast; 93.7% in the experiment with RXF 393 renal; 73.5% in the experiment on SF-268 CNS; 9.85% (active) with SF-295 CNS; 75.6% in the experiment with SF-539 CNS. In addition, the growth with UACC-257 melanoma was 58%; in the experiment on M14 melanoma, 42.7%.

Regarding `Cc1ccsc1[C@H]1c2[nH]c3ccccc3c2C[C@H]2C(=O)N(CCCCCCC(=O)NO)CC(=O)N12`, the growth is 89.6% in the experiment on NCI-H23 lung; 97.3% with NCI-H226 lung; 81.1% in the experiment on NCI-H322M lung; 101% in the experiment with HOP-62 NSCLC; 78.4% in the experiment with NCI-H460 lung; 92.6% in the experiment on HOP-92 NSCLC. Also, the growth in the experiment on NCI-H522 lung was 58.8%; with A549/ATCC NSCLC, 99.3%; with 786-0 renal it was 99.1%; in the experiment on COLO 205 colon it was 96.5%; in the experiment with DU-145 prostate, 90.6%; in the experiment on K-562 leukemia it was 58.2%. Moreover, the growth was 25.6% in the experiment on MALME-3M melanoma; 96.8% in the experiment on MDA-MB-231 breast; 85.9% with RXF 393 renal; 105% in the experiment on SF-268 CNS; 95.1% in the experiment with SF-295 CNS; 77.9% with SF-539 CNS. Besides, the growth in the experiment with UACC-257 melanoma is 76%; in the experiment on M14 melanoma, 86.4%.

Turning to `O=C(CCCCCCN1CC(=O)N2[C@@H](C3CC3)c3[nH]c4ccccc4c3C[C@H]2C1=O)NO`, the growth in the experiment on NCI-H23 lung is 66.4%; in the experiment on NCI-H226 lung it was 95%; with NCI-H322M lung it was 74.6%; in the experiment with HOP-62 NSCLC it was 69.6%; in the experiment on NCI-H460 lung, 74.5%; in the experiment with HOP-92 NSCLC, 53.4%. In addition, the growth in the experiment with NCI-H522 lung was 24.4%; in the experiment on A549/ATCC NSCLC it was 99%; in the experiment with 786-0 renal, 108%; in the experiment on COLO 205 colon, 98%; in the experiment with DU-145 prostate, 70.9%; in the experiment with K-562 leukemia, 21.5%. Besides, the growth in the experiment with MALME-3M melanoma is 10.1%; in the experiment with MDA-MB-231 breast, 83.7%; with RXF 393 renal, 76.5%; in the experiment with SF-268 CNS it was 93.6%; in the experiment with SF-295 CNS, 74.9%; in the experiment on SF-539 CNS, 60.7%. Besides, the growth is 41.9% in the experiment with UACC-257 melanoma and 60.2% in the experiment with M14 melanoma.

On to `Cc1ccc2c(n1)C(=O)C(Cl)=C(Nc1ccc(C(=O)OC(C)(C)C)cc1)C2=O`, for which the growth in the experiment on NCI-H23 lung was 75.2% [9.25 µM]; in the experiment on NCI-H226 lung, 85.8% [9.25 µM]; in the experiment with NCI-H322M lung it was 101% [9.25 µM]; in the experiment with HOP-62 NSCLC it was 106% [9.25 µM]; in the experiment with NCI-H460 lung, 102% [9.25 µM]; in the experiment with HOP-92 NSCLC, -54.9% [9.25 µM] (active). Besides, the growth was -14.1% [9.25 µM] (active) in the experiment with NCI-H522 lung; 99.9% [9.25 µM] in the experiment with A549/ATCC NSCLC; -56.4% [9.25 µM] (active) in the experiment with 786-0 renal; -46.1% [9.25 µM] (active) with COLO 205 colon; 97.9% [9.25 µM] with DU-145 prostate; 0.658% [9.25 µM] (active) with K-562 leukemia. The growth was 24% [9.25 µM] with MALME-3M melanoma; 53.9% [9.25 µM] in the experiment with MDA-MB-231 breast; -19.3% [9.25 µM] (active) in the experiment on RXF 393 renal; 87.6% [9.25 µM] with SF-268 CNS; 104% [9.25 µM] with SF-295 CNS; 100% [9.25 µM] with SF-539 CNS. Moreover, the growth in the experiment on UACC-257 melanoma was 29.5% [9.25 µM]; in the experiment on M14 melanoma, 61.3% [9.25 µM].

For the compound `Nc1ccc(Nc2ncnc3sc4c(c23)CCN(Cc2ccccc2)C4)cc1`, the growth in the experiment with NCI-H23 lung was 102%; in the experiment on NCI-H226 lung, 91.5%; in the experiment on NCI-H322M lung, 101%; in the experiment on HOP-62 NSCLC it was 103%; with NCI-H460 lung, 105%; with HOP-92 NSCLC it was 92.2%. The growth in the experiment with NCI-H522 lung is 91.3%; in the experiment with A549/ATCC NSCLC it was 100%; in the experiment with 786-0 renal, 105%; in the experiment with COLO 205 colon, 115%; in the experiment with DU-145 prostate it was 106%; in the experiment with K-562 leukemia, 96.7%. For the same compound, the growth in the experiment on MALME-3M melanoma was 103%; in the experiment with MDA-MB-231 breast, 86.6%; with RXF 393 renal, 91.2%; in the experiment with SF-268 CNS it was 101%; in the experiment on SF-295 CNS it was 97.8%; in the experiment with SF-539 CNS, 78.5%. The growth with UACC-257 melanoma and in the experiment with M14 melanoma was 106% throughout.

For the compound `CN1CCN(Cc2ccc(NC(=O)c3cncc(C#Cc4cnc5ccc(O[C@@H]6CCOC6)nn45)c3)cc2C(F)(F)F)CC1`, the growth with NCI-H23 lung is -65.2% (active); with NCI-H226 lung, -60.7% (active); with NCI-H322M lung it was -49.3% (active); in the experiment with HOP-62 NSCLC it was -79.1% (active); in the experiment with NCI-H460 lung, -83.3% (active); with HOP-92 NSCLC, -39.6% (active). Further, the growth in the experiment on NCI-H522 lung was -72% (active); with A549/ATCC NSCLC, -76.8% (active); with 786-0 renal it was -87.9% (active); in the experiment with COLO 205 colon it was -77.4% (active); with DU-145 prostate it was -91.1% (active); with K-562 leukemia it was -12.6% (active). For the same compound, the growth with MALME-3M melanoma is -89.6% (active); in the experiment on MDA-MB-231 breast, -73.2% (active); in the experiment with RXF 393 renal, -79.1% (active); with SF-268 CNS, -68.3% (active); with SF-295 CNS it was -88.5% (active); with SF-539 CNS, -89% (active). Moreover, the growth in the experiment on UACC-257 melanoma is -74.6% (active); with M14 melanoma, -86.3% (active).

For the compound `Cc1ccc(CSC2=C(Cl)CN(c3ccc(Cl)cc3)C2=O)cc1`, the growth is 105% in the experiment with NCI-H23 lung; 98.4% with NCI-H226 lung; 104% in the experiment with NCI-H322M lung; 103% in the experiment with HOP-62 NSCLC; 103% with NCI-H460 lung; 95.2% in the experiment with HOP-92 NSCLC. The growth with NCI-H522 lung was -4.44% (active); in the experiment with A549/ATCC NSCLC, 104%; in the experiment on 786-0 renal, 105%; with COLO 205 colon, 129%; with DU-145 prostate it was 108%; with K-562 leukemia, 100%. Further, the growth with MALME-3M melanoma is 96.9%; in the experiment with MDA-MB-231 breast, 107%; in the experiment with RXF 393 renal, 111%; with SF-268 CNS, 108%; in the experiment on SF-295 CNS it was 101%; in the experiment with SF-539 CNS it was 103%. In addition, the growth in the experiment with UACC-257 melanoma and in the experiment with M14 melanoma was 107% each time.

On to `O=C(NCCNc1cc(-c2cn(-c3ccccc3)nc2-c2cccc(O)c2)ccn1)Nc1cc(C(F)(F)F)cc(C(F)(F)F)c1`, for which the growth with NCI-H23 lung was 98.1%; in the experiment with NCI-H226 lung, 85%; with NCI-H322M lung, 86.5%; with HOP-62 NSCLC, 95%; in the experiment on NCI-H460 lung, 102%; in the experiment with HOP-92 NSCLC, 89.6%. The growth in the experiment on NCI-H522 lung was 92.2%; with A549/ATCC NSCLC it was 96.5%; with 786-0 renal it was 99%; in the experiment with COLO 205 colon it was 107%; in the experiment on DU-145 prostate, 106%; in the experiment on K-562 leukemia it was 86.9%. For the same compound, the growth in the experiment on MALME-3M melanoma is 90.6%; in the experiment with MDA-MB-231 breast, 92.9%; in the experiment with RXF 393 renal, 86.7%; with SF-268 CNS, 88.8%; with SF-295 CNS, 89.8%; in the experiment on SF-539 CNS, 89.3%. The growth is 101% in the experiment on UACC-257 melanoma and 89% in the experiment with M14 melanoma.
